# Measurements taken from PubChem BioAssay (Tox21).
# Values joined by “and” are separate entries in the source; they are usually repeats but may differ in a detail not shown here. Equal values may be shown once. Records with an inconclusive call do not appear. Entries that show only a call come without a potency. Unmarked numbers belong to inactive results. Active and inactive are the calls of the source. Unless noted, calls come from the whole dose curve; as a rule, active = well fitted curve in the direction sought with a large enough effect in the repeat runs; inconclusive = weak or mixed curves; inactive = no such curve, though single readings can be large; an effect the other way counts as inactive or inconclusive.
# Tests used:
# [1] = qHTS assay to identify aromatase inhibitors - cell viability counter screen (AID 743084);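 note: cells stimulated with testosterone during compound exposure; nearly all actives have a fitted effect of over 55% in size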
# [2] = target: Aryl hydrocarbon receptor (Homo sapiens) (UniProt P35869); experiment: qHTS assay to identify small molecule that activate the aryl hydrocarbon receptor (AhR) signaling pathway (AID 743085); note: nearly all actives have a fitted effect of over 15% in size; note: potency is the fitted concentration of half-maximal effect;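 for activation: HG2L7.5c1 human HepG2 liver cells with stably integrated DRE-driven firefly reporter; series mostly up to about 70 µM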
# Summary of the method: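 AhR agonist activity is inferred from enhanced light output of a DRE-controlled firefly luciferase reporter in HepG2 cells, measured with ONE-Glo following 24 h treatment at 37C.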
# [3] = qHTS assay to identify small molecule that activate the aryl hydrocarbon receptor (AhR) signaling pathway - cell viability counter screen (AID 743086);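 note: HepG2 liver cells carrying the AhR DRE luciferase reporter; series mostly up to about 70 µM; nearly all actives have a fitted effect of over 45% in size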
# Summary of the method: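 Cytotoxicity counter screen: CellTiter-Fluor signal (30 min, 37 C) in 4000 HepG2 cells/well carrying the DRE-luciferase reporter, following 24 h compound exposure at 37 C.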
# [4] = target: Peroxisome proliferator-activated receptor gamma (Homo sapiens) (UniProt P37231); experiment: qHTS assay to identify small molecule agonists of the peroxisome proliferator-activated receptor gamma (PPARg) signaling pathway (AID 743094; active = well fitted activation curve with a large enough effect in the signal ratio in the repeat runs, not every such curve was filed as active; the % refers to the signal ratio)
# Summary of the method: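 Reporter activation was scored by fluorescence of cleaved LiveBLAzer B/G substrate (1 h, room temperature) in PPARg-bla HEK293H cells previously treated 17 h at 37C with DMSO-dissolved compounds.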
# [5] = target: Peroxisome proliferator-activated receptor gamma (Homo sapiens) (UniProt P37231); experiment: qHTS assay to identify small molecule antagonists of the peroxisome proliferator-activated receptor gamma (PPARg) signaling pathway (AID 743191; calls by dose curve; note: series mostly up to about 63 µM; nearly all actives have a fitted effect of over 30% in size)
# Summary of the method: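 Beta-lactamase reporter under UAS control in HEK293H PPARg-bla cells; compound treatment 17 h at 37C. Read-out: fluorescence intensity after 1 h room-temperature incubation with LiveBLAzer B/G FRET substrate.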
# [6] = qHTS assay to identify small molecule antagonists of the peroxisome proliferator-activated receptor gamma (PPARg) signaling pathway - cell viability counter screen (AID 743194); note: nearly all actives have a fitted effect of over 55% in size
# Summary of the method: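 Viability was measured as CellTiter-Glo luminescence in GeneBLAzer PPARg UAS-bla HEK293H cells. These cells had been exposed 17 h at 37 C to compounds together with rosiglitazone at 50 nM final, with the beta-lactamase readout taken in the same wells.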
# [7] = qHTS assay for small molecule agonists of the antioxidant response element (ARE) signaling pathway (AID 743202; active = well fitted activation curve with a large enough effect in the signal ratio in the repeat runs, not every such curve was filed as active; the % refers to the signal ratio; note: potency is the fitted concentration of half-maximal effect)
# Summary of the method: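 Beta-lactamase reporter activity, read as fluorescence intensity, reflects ARE/Nrf2 pathway induction in HepG2 cells after 16 h compound exposure at 37 C; substrate loading was 2 h at room temperature.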
# [8] = qHTS assay for small molecule agonists of the antioxidant response element (ARE) signaling pathway - cell viability counter screen (AID 743203; calls by dose curve; note: nearly all actives have a fitted effect of over 55% in size)
# Summary of the method: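 Viability counter screen: stably transfected ARE-bla HepG2 line, 16 hrs compound exposure at 37C/5% CO2, ATP-based CellTiter-Glo luminescence measured in the reporter wells.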
# [9] = qHTS assay for small molecule activators of the heat shock response signaling pathway - cell viability counter screen (AID 743209); note: nearly all actives have a fitted effect of over 50% in size
# Summary of the method: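 Viability of HSE-bla HeLa cells is measured with CellTiter-Glo in the wells already used for the reporter read. Compound exposure lasts 5 h at 37 C, and luminescence is read after 30 min at room temperature.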
# [10] = qHTS assay for small molecule activators of the heat shock response signaling pathway (AID 743210; active = well fitted activation curve with a large enough effect in the signal ratio in the repeat runs, with a control signal flat, not every such curve was filed as active; the % refers to the signal ratio;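 note: HeLa cells with beta-lactamase reporter driven by heat shock elements; series mostly up to about 63 µM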)
# Summary of the method: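 Fluorescence from a cleaved B/G FRET substrate (2.5 h, room temp) reports HSE-driven beta-lactamase in HeLa cells treated 5 h at 37 C with DMSO-dissolved compounds.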
# Sequence of Aryl hydrocarbon receptor (Homo sapiens) (P35869 whole entry, looked up): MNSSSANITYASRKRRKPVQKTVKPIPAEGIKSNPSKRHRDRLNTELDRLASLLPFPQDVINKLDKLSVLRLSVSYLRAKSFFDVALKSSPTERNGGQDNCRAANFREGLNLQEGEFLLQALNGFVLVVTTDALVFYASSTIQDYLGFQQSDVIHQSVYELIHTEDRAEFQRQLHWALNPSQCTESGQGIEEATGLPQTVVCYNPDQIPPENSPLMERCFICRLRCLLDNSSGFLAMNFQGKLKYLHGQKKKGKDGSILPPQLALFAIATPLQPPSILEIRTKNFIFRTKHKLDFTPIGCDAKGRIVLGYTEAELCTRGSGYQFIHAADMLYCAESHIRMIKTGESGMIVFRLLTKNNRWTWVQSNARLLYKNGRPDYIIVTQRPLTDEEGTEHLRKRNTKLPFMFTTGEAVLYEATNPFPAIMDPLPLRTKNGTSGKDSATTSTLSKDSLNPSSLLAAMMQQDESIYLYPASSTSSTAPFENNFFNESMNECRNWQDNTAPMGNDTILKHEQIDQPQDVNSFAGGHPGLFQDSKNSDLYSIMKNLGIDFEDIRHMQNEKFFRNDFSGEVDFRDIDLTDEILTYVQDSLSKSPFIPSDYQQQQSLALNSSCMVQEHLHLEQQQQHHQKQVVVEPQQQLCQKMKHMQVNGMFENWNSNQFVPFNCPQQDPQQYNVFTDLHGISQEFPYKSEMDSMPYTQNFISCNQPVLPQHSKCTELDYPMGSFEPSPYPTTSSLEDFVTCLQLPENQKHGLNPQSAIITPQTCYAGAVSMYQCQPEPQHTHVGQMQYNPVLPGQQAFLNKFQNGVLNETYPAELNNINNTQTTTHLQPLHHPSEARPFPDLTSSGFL
# Sequence of Peroxisome proliferator-activated receptor gamma (Homo sapiens) (P37231 whole entry, looked up): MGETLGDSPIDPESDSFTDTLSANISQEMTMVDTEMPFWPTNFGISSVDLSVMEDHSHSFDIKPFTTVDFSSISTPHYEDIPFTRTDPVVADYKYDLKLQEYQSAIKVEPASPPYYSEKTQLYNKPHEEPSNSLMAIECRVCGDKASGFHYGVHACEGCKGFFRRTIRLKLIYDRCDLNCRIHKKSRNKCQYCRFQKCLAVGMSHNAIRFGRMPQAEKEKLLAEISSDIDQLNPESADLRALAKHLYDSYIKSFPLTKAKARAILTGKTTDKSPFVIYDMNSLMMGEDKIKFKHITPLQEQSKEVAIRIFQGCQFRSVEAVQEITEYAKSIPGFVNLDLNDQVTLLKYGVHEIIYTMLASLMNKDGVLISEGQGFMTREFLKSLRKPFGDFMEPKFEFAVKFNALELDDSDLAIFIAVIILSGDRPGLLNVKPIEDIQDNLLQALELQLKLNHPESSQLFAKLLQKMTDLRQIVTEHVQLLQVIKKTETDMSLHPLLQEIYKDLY
SMILES,outcome [1],Potency [2],outcome [3],outcome [4],Potency [5],outcome [6],Potency [7],outcome [8],outcome [9],outcome [10],"ratio activity, negative = inhibition [5]"
CCC[N+](=O)[O-],inactive,inactive,inactive,inactive,inactive,inactive,inactive,inactive,inactive,inactive,–
CCCCCCCCCCCC#N,inactive,inactive,inactive,inactive,inactive,inactive,inactive,inactive,inactive,inactive,–
CC(=O)C=C(C)C,inactive,inactive,inactive,inactive,inactive,inactive,inactive,inactive,inactive,inactive,–
O=C(O)c1ccccn1,inactive,inactive,inactive,inactive,inactive,inactive,inactive,inactive,inactive,inactive,–
[O-][Cl+2]([O-])O,inactive,inactive,inactive,inactive,inactive,inactive,inactive,inactive,inactive,inactive,–
Oc1ccccc1Cl,inactive,inactive,inactive,inactive,inactive,inactive,inactive,inactive,inactive,inactive,–
O=c1[nH]c(=O)[nH]c(=O)[nH]1,inactive,inactive,inactive,inactive,inactive,inactive,inactive,inactive,inactive,inactive,–
CC(C)C#N,inactive,inactive,inactive,inactive,inactive,inactive,inactive,inactive,inactive,inactive,–
C=C(C)CCl,inactive,inactive,inactive,inactive,–,inactive,inactive,inactive,inactive,inactive,-4.46% [at 5.95 µM]
CCCCCCCCCl,inactive,inactive,inactive,inactive,inactive,inactive,inactive,inactive,inactive,inactive,–
CC(C#N)CCC#N (centres undefined),inactive,inactive,inactive,inactive,inactive,inactive,inactive,inactive,inactive,inactive,–
CCC[CH2][Sn]([Cl])([Cl])[Cl],inactive,inactive,inactive,inactive,inactive,inactive,1.1 µM (active) and 2.43 µM (active),inactive,inactive,inactive,–
CC(C)N1C(=O)c2ccccc2NS1(=O)=O,inactive,inactive,inactive,inactive,inactive,inactive,inactive,inactive,inactive,inactive,–
CC(C)OC(=O)Nc1ccccc1,inactive,inactive,inactive,inactive,inactive,inactive,inactive,inactive,inactive,inactive,–
CC(C)C1(C)N=C(c2nc3ccccc3cc2C(=O)O)NC1=O (centres undefined),inactive,inactive,inactive,inactive,inactive,inactive,inactive,inactive,inactive,inactive,–
c1cc2c3c(cccc3c1)CC2,inactive,inactive,inactive,inactive,inactive,inactive,inactive,inactive,inactive,inactive,–
C1CC2OC2CC1C1CO1 (centres undefined),inactive,inactive,inactive,inactive,inactive,inactive,inactive,inactive,inactive,inactive,–

SMILES,outcome [1],Potency [2],outcome [3],outcome [4],Potency [5],outcome [6],Potency [7],outcome [8],outcome [9],outcome [10],"ratio activity, negative = inhibition [5]"
COC(=O)c1ccccc1C(=O)OC,inactive,inactive,inactive,inactive,inactive,inactive,inactive,inactive,inactive,inactive,–
COP(N)(=O)SC (centres undefined),inactive,inactive,inactive,inactive,inactive,inactive,inactive,inactive,inactive,inactive,–
Clc1ccc(Cl)cc1,inactive,inactive,inactive,inactive,inactive,inactive,inactive,inactive,inactive,inactive,–
ClCc1cccnc1,inactive,inactive,inactive,inactive,inactive,inactive,inactive,inactive,inactive,inactive,–
O=c1ccc(=O)[nH][nH]1,inactive,inactive,inactive,inactive,inactive,inactive,inactive,inactive,inactive,–,–
CCCCOC(=O)c1ccccc1C(=O)OCCCC,inactive,inactive,inactive,inactive,inactive,inactive,inactive,inactive,inactive,inactive,–
CN=C=S,inactive,inactive,inactive,inactive,inactive,inactive,inactive,inactive,inactive,inactive,–
CCOP(OCC)OCC,inactive,inactive,inactive,inactive,inactive,inactive,inactive,inactive,inactive,inactive,–
Nc1ccc(Cc2ccc(N)cc2)cc1,inactive,30.1 µM (active),inactive,inactive,inactive,inactive,inactive,inactive,inactive,inactive,–
CC1OC(C)OC(C)O1 (centres undefined),inactive,inactive,inactive,inactive,inactive,inactive,inactive,inactive,inactive,inactive,–
c1ccc(-c2ccccc2)cc1,inactive,inactive,inactive,inactive,inactive,inactive,inactive,inactive,inactive,inactive,–
Cc1cc(-c2cc(C)c(N)c(C)c2)cc(C)c1N,inactive,1.54 µM (active) and 756 nM (active),inactive,inactive,inactive,inactive,inactive,inactive,inactive,inactive,–
c1ccc(OP(Oc2ccccc2)Oc2ccccc2)cc1,inactive,inactive,inactive,inactive,inactive,inactive,inactive,inactive,inactive,inactive,–
O=[N+]([O-])c1ccc(Oc2ccc(Cl)cc2Cl)cc1,inactive,inactive,inactive,inactive,inactive,inactive,inactive,inactive,inactive,inactive,–
COCCl,inactive,inactive,inactive,inactive,inactive,inactive,inactive,inactive,inactive,inactive,–
CN(N=O)c1ccccc1,inactive,inactive,inactive,inactive,inactive,inactive,inactive,inactive,inactive,inactive,–
O=S(=O)(c1ccc(O)cc1)c1ccc(O)cc1,inactive,inactive,inactive,inactive,inactive,inactive,inactive,inactive,inactive,inactive,–
